For 13 compounds, Potency and outcome results are on record in PubChem BioAssay (Tox21).

Experiment [1] is described as follows: qHTS assay to identify small molecule antagonists of the thyroid receptor (TR) signaling pathway - cell viability counter screen (AID 743064). Also: nearly all actives have a fitted effect of over 50% in size. In a few lines: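 GH3.TRE-Luc cells, 4 h pre-plating; cpd + T3 1 nM final; 37 °C 23.5 h; CellTiter-Fluor 30 min; fluorescence read.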
A general note: In qHTS, concentration-response curves come from the screen itself.

Experiment [2] in a line: qHTS assay to identify small molecule antagonists of the thyroid receptor (TR) signaling pathway (AID 743065). Also: series mostly up to about 70 µM; nearly all actives have a fitted effect of over 55% in size. In outline: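 GH3.TRE-Luc rat pituitary cells carrying two TR response elements driving luciferase were plated for 4 h, given compound plus 1 nM T3 (final), and incubated 23.5 h at 37 C. ONE-Glo luminescence measured reporter inhibition; CellTiter-Fluor fluorescence tracked cytotoxicity.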

The test system of experiment [3] is thyroid hormone receptor (rat, GH3 cells). Nature of the experiment: qHTS assay to identify small molecule agonists of the thyroid receptor (TR) signaling pathway (AID 743066; calls by dose curve).
In experiment [4] the target is Estrogen receptor (Homo sapiens) (UniProt P03372). Briefly: qHTS assay to identify small molecule antagonists of the estrogen receptor alpha (ER-alpha) signaling pathway (AID 743069; active = well fitted curve in the direction sought with a large enough effect in the signal ratio in the repeat runs, not every such curve was filed as active; inconclusive = weak or mixed curves, or effect the other way; inactive = no such curve, though single readings can be large or run the other way; the % refers to the signal ratio). In a few lines:
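A 17beta-estradiol challenge was applied right after compound transfer to ER-alpha-UAS-bla HEK293 cells previously kept in charcoal-stripped serum. Plates stood 18 hr at 37C and 5% CO2; fluorescence was read following 2 hr FRET substrate loading at room temperature.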

Experiment [5] is described as follows: qHTS assay to identify small molecule antagonists of the estrogen receptor alpha (ER-alpha) signaling pathway - cell viability counter screen (AID 743074; calls by dose curve;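 also: HEK293 cells carrying ER-alpha-UAS-bla reporter stimulated with 17beta-estradiol; nearly all actives have a fitted effect of over 45% in size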).
The target of experiment [6] is Estrogen receptor (Homo sapiens) (UniProt P03372). Briefly: qHTS assay to identify small molecule agonists of the estrogen receptor alpha (ER-alpha) signaling pathway (AID 743075; calls by dose curve;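 also: HEK293 GripTite cells with ER-alpha and UAS-driven beta-lactamase reporter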; also: potency is read from the fitted curve at half-maximal effect).
Chain of Estrogen receptor (Homo sapiens) (P03372 whole entry, looked up): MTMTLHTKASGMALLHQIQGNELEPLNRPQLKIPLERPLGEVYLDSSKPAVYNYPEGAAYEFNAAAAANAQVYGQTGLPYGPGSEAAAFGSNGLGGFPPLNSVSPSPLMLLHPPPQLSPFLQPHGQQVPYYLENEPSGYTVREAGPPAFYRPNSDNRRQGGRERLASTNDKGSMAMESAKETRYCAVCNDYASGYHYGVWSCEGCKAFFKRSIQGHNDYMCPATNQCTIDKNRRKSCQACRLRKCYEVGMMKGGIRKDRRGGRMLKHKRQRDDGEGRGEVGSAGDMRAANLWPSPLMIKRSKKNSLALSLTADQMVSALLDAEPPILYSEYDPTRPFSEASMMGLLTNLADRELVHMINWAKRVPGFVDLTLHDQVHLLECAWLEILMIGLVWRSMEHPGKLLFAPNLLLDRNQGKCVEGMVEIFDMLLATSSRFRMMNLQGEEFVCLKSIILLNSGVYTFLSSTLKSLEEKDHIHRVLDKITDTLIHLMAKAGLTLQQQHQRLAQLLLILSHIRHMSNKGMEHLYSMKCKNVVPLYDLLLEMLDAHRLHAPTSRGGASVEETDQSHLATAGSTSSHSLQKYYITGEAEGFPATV
Experiment [7] has the same target. Briefly: qHTS assay to identify small molecule agonists of the estrogen receptor alpha (ER-alpha) signaling pathway using the BG1 cell line (AID 743079). Also: nearly all actives have a fitted effect of over 20% in size. Also: potency is read from the fitted curve at half-maximal effect.
The nature of experiment [8]: qHTS assay to identify small molecule antagonists of the estrogen receptor alpha (ER-alpha) signaling pathway using the BG1 cell line (AID 743080; calls by dose curve;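 also: BG1 cells stimulated with 17beta-estradiol alongside compound; series mostly up to about 70 µM; nearly all actives have a fitted effect of over 25% in size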). In outline: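 Endogenous full-length ER-alpha in BG1-Luc-4E2 cells drives a stably integrated 4×ERE luciferase gene; compounds were tested against 17beta-estradiol over 21.5 h, with luminescence and multiplexed viability fluorescence recorded.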

Experiment [9] can be described thus: qHTS assay to identify small molecule antagonists of the estrogen receptor alpha (ER-alpha) signaling pathway using the BG1 cell line - cell viability counter screen (AID 743081).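 Also: compound given together with 17beta-estradiol as the ER stimulus; series mostly up to about 70 µM; nearly all actives have a fitted effect of over 45% in size.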
The target in experiment [10] is Aromatase (Homo sapiens) (UniProt P11511). Briefly: qHTS assay to identify aromatase inhibitors (AID 743083). Also: nearly all actives have a fitted effect of over 55% in size. Also: potency is read from the fitted curve at half-maximal effect.
Chain of Aromatase (Homo sapiens) (P11511 whole entry, looked up): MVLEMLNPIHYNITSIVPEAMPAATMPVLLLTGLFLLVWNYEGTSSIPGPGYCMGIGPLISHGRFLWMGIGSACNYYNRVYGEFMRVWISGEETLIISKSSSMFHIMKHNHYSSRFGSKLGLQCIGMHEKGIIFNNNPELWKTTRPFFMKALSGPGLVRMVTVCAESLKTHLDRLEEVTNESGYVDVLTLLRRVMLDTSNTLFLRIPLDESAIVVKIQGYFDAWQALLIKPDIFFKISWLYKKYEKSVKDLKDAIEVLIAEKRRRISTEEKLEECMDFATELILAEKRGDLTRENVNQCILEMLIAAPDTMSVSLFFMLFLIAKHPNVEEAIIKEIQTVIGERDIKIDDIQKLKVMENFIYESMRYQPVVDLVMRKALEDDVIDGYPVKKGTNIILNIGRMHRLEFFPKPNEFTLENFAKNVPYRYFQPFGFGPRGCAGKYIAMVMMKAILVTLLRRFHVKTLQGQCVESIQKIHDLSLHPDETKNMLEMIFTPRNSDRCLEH
Experiment [11] in a line: qHTS assay to identify aromatase inhibitors - cell viability counter screen (AID 743084).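 Also: cells stimulated with testosterone during compound exposure; nearly all actives have a fitted effect of over 55% in size.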
Experiment [12] concerns the target Aryl hydrocarbon receptor (Homo sapiens) (UniProt P35869). Briefly: qHTS assay to identify small molecule that activate the aryl hydrocarbon receptor (AhR) signaling pathway (AID 743085). Also: nearly all actives have a fitted effect of over 15% in size. Also: potency is read from the fitted curve at half-maximal effect.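 As to activation: HG2L7.5c1 human HepG2 liver cells with stably integrated DRE-driven firefly reporter; series mostly up to about 70 µM.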 In outline:
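Luminescence read-out: ONE-Glo reagent, 30 min at room temperature, in HG2L7.5c1 HepG2 reporter cells treated 24 h at 37C. Viability was measured beforehand by CellTiter-Fluor fluorescence after 30 min at 37C.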

A short description of experiment [13]: qHTS assay to identify small molecule that activate the aryl hydrocarbon receptor (AhR) signaling pathway - cell viability counter screen (AID 743086).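 Also: HepG2 liver cells carrying the AhR DRE luciferase reporter; series mostly up to about 70 µM; nearly all actives have a fitted effect of over 45% in size.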 In outline: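 HepG2-AhR-luc (HG2L7.5c1) cells, 4000/well, were preincubated 5 h at 37C, exposed to compound in qHTS format for 24 hr at 37C, then given CellTiter-Fluor for 30 min; viability was read as fluorescence in the reporter wells.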

The target in experiment [14] is Peroxisome proliferator-activated receptor gamma (Homo sapiens) (UniProt P37231). Briefly: qHTS assay to identify small molecule agonists of the peroxisome proliferator-activated receptor gamma (PPARg) signaling pathway (AID 743094; active = well fitted activation curve with a large enough effect in the signal ratio in the repeat runs, not every such curve was filed as active; inconclusive = weak or mixed curves, or effect the other way; inactive = no such curve, though single readings can be large or run the other way; the % refers to the signal ratio). In outline: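 Cell-based bla reporter, HEK293H background, PPARg-driven UAS. Pre-incubation 5 h, 37C, 5% CO2. Compound 17 h, 37C. Substrate 1 h RT; fluorescence.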
Chain of Peroxisome proliferator-activated receptor gamma (Homo sapiens) (P37231 whole entry, looked up): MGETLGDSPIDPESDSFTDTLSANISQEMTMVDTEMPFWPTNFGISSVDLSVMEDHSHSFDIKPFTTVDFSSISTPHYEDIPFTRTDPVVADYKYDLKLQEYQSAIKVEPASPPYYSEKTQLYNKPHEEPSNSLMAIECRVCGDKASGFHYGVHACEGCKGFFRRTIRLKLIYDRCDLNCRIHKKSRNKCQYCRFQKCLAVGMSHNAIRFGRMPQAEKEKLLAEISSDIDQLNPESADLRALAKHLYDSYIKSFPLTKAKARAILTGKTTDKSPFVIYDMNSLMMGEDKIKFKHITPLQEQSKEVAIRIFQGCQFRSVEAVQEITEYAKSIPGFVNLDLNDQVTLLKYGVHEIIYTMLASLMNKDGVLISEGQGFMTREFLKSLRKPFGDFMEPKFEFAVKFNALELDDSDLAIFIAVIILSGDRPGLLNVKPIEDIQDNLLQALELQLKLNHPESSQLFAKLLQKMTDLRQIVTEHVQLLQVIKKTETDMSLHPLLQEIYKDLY

Experiment [15] is described as follows: qHTS assay for small molecule agonists of the antioxidant response element (ARE) signaling pathway (AID 743202; active = well fitted activation curve with a large enough effect in the signal ratio in the repeat runs, not every such curve was filed as active; inconclusive = weak or mixed curves, or effect the other way; inactive = no such curve, though single readings can be large or run the other way; the % refers to the signal ratio; also: potency is read from the fitted curve at half-maximal effect). In outline: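 Following a 16 h, 37 C exposure of reporter HepG2 cells (ARE-driven beta-lactamase, 2,000 cells/well) to compounds, FRET substrate was applied for 2 h at room temperature and fluorescence intensity recorded.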
Experiment [16] can be described thus: qHTS assay for small molecule activators of the heat shock response signaling pathway - cell viability counter screen (AID 743209). Also: nearly all actives have a fitted effect of over 50% in size. In a few lines: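 Same-well multiplex: after 2.5 h room-temperature incubation with LiveBLAzer B/G substrate and fluorescence reading, CellTiter-Glo reagent was added to HSE-bla HeLa cells that had received compound for 5 h at 37 C; luminescence read after 30 min.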

Experiment [17] in a line: qHTS assay for small molecule activators of the heat shock response signaling pathway (AID 743210; active = well fitted activation curve with a large enough effect in the signal ratio in the repeat runs, with a control signal flat, not every such curve was filed as active; inconclusive = weak or mixed curves; the % refers to the signal ratio; also: series mostly up to about 63 µM). In outline: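 Heat shock element–beta-lactamase HeLa reporter cells; qHTS with compounds for 5 h at 37 C; detection by FRET substrate fluorescence after 2.5 h at RT.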

Values joined by “and” are separate entries in the source; they are usually repeats but may differ in a detail not shown here. Equal entries are not always repeated. Some structures have more than one record in an assay (separate samples or runs), and their calls can disagree. Active and inactive are the calls of the source. Unless noted, calls follow the shape of the dose curve; as a rule, active = well fitted curve in the direction sought with a large enough effect in the repeat runs; inconclusive = weak or mixed curves; inactive = no such curve, though single readings can be large; an effect the other way counts as inactive or inconclusive.

Chain of Aryl hydrocarbon receptor (Homo sapiens) (P35869 whole entry, looked up): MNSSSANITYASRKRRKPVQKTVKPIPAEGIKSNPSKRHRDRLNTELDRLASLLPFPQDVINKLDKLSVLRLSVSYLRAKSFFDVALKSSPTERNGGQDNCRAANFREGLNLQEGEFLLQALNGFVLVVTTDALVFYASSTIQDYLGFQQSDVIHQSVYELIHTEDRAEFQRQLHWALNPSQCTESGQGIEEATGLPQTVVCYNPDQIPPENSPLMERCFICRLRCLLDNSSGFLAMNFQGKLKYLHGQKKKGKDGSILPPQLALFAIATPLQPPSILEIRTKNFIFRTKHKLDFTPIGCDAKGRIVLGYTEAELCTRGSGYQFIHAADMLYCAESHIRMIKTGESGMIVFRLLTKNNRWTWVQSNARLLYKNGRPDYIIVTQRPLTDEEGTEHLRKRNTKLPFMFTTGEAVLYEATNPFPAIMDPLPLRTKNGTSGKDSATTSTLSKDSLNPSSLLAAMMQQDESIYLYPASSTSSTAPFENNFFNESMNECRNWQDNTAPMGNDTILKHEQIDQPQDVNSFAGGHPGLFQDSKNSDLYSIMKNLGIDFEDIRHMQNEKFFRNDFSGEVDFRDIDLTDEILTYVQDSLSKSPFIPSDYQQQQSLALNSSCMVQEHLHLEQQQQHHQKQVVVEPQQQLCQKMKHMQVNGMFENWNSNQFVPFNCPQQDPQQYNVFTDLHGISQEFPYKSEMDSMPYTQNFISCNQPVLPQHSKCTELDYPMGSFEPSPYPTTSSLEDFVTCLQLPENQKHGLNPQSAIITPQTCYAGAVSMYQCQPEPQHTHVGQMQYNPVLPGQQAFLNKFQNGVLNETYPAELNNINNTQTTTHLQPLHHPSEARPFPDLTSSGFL

Regarding `Cc1cc(=O)c(C(=O)N[C@@H](C(=O)N[C@@H]2C(=O)N3C(C(=O)O)=C(CSc4nnnn4C)CS[C@H]23)c2ccc(O)cc2)c[nH]1`, the Potency result in [1], in experiment [2], in experiment [3], in experiment [4], in experiment [5] and in [6] was “inactive” each time. Besides, the Potency result in [8], in [9], in experiment [10], in experiment [11], in experiment [12] and in experiment [13] was “inactive” in each case. Further, the Potency entry in [14] is “inactive”. The Potency in [7] is 23.7 µM (active).

On to `O=C(O)COc1ccccc1/C=N/NC(=O)c1ccncc1`, for which the Potency entry in experiment [1], in experiment [2], in [3], in [4], in experiment [5] and in experiment [6] was “inactive” each time. In addition, the Potency result in experiment [7], in experiment [8], in [9], in experiment [10], in experiment [11] and in experiment [13] was “inactive” each time. In addition, the Potency result in experiment [14] is “inactive”.

With `C(=C\c1ccncc1)/c1ccccc1`, the Potency result in [1], in experiment [2], in experiment [3], in experiment [4], in experiment [5] and in experiment [6] was “inactive” throughout. Moreover, the Potency entry in experiment [9], in experiment [11], in experiment [13] and in experiment [14] was “inactive” in each case. In addition, the Potency in [7] was 13.3 µM (active); in experiment [10], “inactive and 21.1 µM (active)”; in experiment [12], 23.7 µM (active) and 13.3 µM (active).

Regarding `CC(C)=CCC/C(C)=C/CC/C(C)=C/CC/C=C(\C)CC/C=C(\C)CCC=C(C)C`, the Potency result in [1], in [2], in experiment [3], in experiment [4], in [5] and in experiment [6] was “inactive” throughout. The Potency result in [7], in experiment [8], in experiment [9], in experiment [10], in experiment [11] and in experiment [12] was “inactive” throughout. Also, the Potency result in experiment [13] and in experiment [14] was “inactive” throughout.

As to `O=C(CCCN1CCN2CCCC2C1)c1ccc(F)cc1` (configuration not stated), the Potency result in experiment [1], in experiment [2], in [3], in experiment [4], in experiment [5] and in [6] was “inactive” in each case. The Potency result in experiment [7], in [8], in experiment [9], in [10], in experiment [11] and in experiment [12] was “inactive” each time. Also, the Potency result in experiment [13] and in experiment [14] was “inactive” in each case.

Take `COC(=O)C(CN)c1c[nH]c2ccc(OC)cc12` (configuration not stated): the Potency result in experiment [1], in experiment [2], in experiment [3], in [4], in experiment [5] and in experiment [6] was “inactive” in each case. In addition, the Potency result in [7], in experiment [8], in experiment [9], in [10], in [11] and in experiment [13] was “inactive” throughout. In addition, the Potency entry in [14] was “inactive”.

`CCCOC(=O)c1ccc(O)cc1`: the Potency entry in experiment [1], in experiment [2], in [3], in [4], in [5] and in [9] was “inactive” throughout. Also, the Potency result in [10], in experiment [11], in experiment [13], in [14] and in experiment [16] was “inactive” throughout. Also, the Potency in [6] was 26.8 µM [activator] (active) and 24.5 µM [inconclusive] (active); in experiment [7], 21.1 µM (active) and 16.1 µM (active); in experiment [12], “inactive and 23 µM (active)”; in [15], 17.2 µM (active). Besides, in experiment [17], the outcome was inactive.

For `Cc1cccc(C)c1NC(=O)C1CCCCN1C` (configuration not stated), the Potency result in experiment [1], in [2], in experiment [3], in [4], in experiment [5] and in experiment [6] was “inactive” each time. The Potency result in experiment [7], in experiment [8], in experiment [10], in experiment [11], in experiment [12] and in experiment [13] was “inactive” throughout. The Potency result in experiment [14] is “inactive”.

Consider `NC[C@H]1O[C@H](O[C@H]2[C@H](O)[C@@H](O[C@H]3O[C@H](CO)[C@@H](O)[C@H](N)[C@H]3O)[C@H](N)C[C@@H]2N)[C@H](N)C[C@@H]1O`, for which the Potency result in [1], in [2], in experiment [3], in experiment [4], in experiment [5] and in experiment [6] was “inactive” throughout. Besides, the Potency entry in experiment [7], in experiment [8], in experiment [9], in [10], in [11] and in experiment [12] was “inactive” each time. The Potency entry in experiment [13] and in experiment [14] was “inactive” each time.

In the case of `Nc1nc(/C(=C/CC(=O)O)C(=O)N[C@@H]2C(=O)N3C(C(=O)O)=CCS[C@H]23)cs1`, the Potency result in experiment [1], in [2], in experiment [3], in [4], in [5] and in experiment [6] was “inactive” in each case. For the same compound, the Potency entry in experiment [7], in [8], in [9], in [10], in experiment [11] and in experiment [13] was “inactive” throughout. Further, the Potency entry in experiment [14] is “inactive”.

In the case of `CC(=O)O[C@H]1C[C@@H]2CC[C@@H]3[C@H](CC[C@@]4(C)[C@H]3C[C@H]([N+]3(C)CCCCC3)[C@@H]4OC(C)=O)[C@@]2(C)C[C@@H]1[N+]1(C)CCCCC1`, the Potency result in [1], in experiment [2], in experiment [3], in [4], in experiment [6] and in [7] was “inactive” in each case. Also, the Potency result in experiment [8], in experiment [9], in experiment [10], in [11], in [12] and in experiment [13] was “inactive” in each case. In addition, the Potency result in experiment [14] is “inactive”.

Take `CO[C@H]1C[C@H](O[C@H]2[C@H](C)[C@@H](O[C@@H]3O[C@H](C)C[C@H](N(C)C)[C@H]3O)[C@@H](C)C[C@]3(CO3)C(=O)[C@H](C)[C@@H](O)[C@@H](C)[C@@H](C)OC(=O)[C@@H]2C)O[C@@H](C)[C@@H]1O`: the Potency result in experiment [1], in experiment [2], in experiment [3], in [4], in experiment [5] and in experiment [6] was “inactive” throughout. Further, the Potency entry in experiment [7], in experiment [8], in experiment [9], in experiment [10], in experiment [11] and in experiment [12] was “inactive” each time. The Potency entry in experiment [13] and in [14] was “inactive” each time.

In the case of `CN(Cc1ccccc1)Cc1ccccc1`, the Potency entry in experiment [1], in experiment [2], in experiment [3], in [4], in experiment [5] and in experiment [6] was “inactive” in each case. Further, the Potency result in experiment [7], in experiment [8], in [9], in experiment [10], in [11] and in experiment [13] was “inactive” in each case. The Potency entry in experiment [14] is “inactive”.
